Consider 40 molecules from PubChem BioAssay (Tox21).

The structures appear in SMILES notation. Results filed as inconclusive are left out. A number with no mark means an inactive call. Calls of active or inactive are those of the source. Calls come from the whole dose curve; as a rule, active = well fitted activation curve with a large enough effect; inconclusive = small, poorly fitted or top-dose-only effect; inactive = flat fitted curve, though single readings scatter.
% is set by controls: 0 for no effect and ±100 for the full control effect; potency is the fitted concentration of half-maximal effect.

The assay can be described thus: qHTS assay to identify small molecule phospholipidosis (PLD) inducers (AID 1259344). The settings on record: HepG2 phospholipidosis, LipidTOX Red imaging, 24 h; series mostly up to 38.3 µM; PLD induction: at the top concentration. The source says:
National Center for Advancing Translational Sciences [NCATS]
Drug-induced Phospholipidosis (PLD) caused by cationic amphiphilic drugs is characterized by the appearance of unicentric or multicentric-lamellar bodies when viewed under electron microscope. Electron microscopy is the gold standard method for PLD detection, however, this method is time-consuming and labor intensive, making it unsuitable for evaluating a large set of compounds. A cell-based phospholipidosis assay has been developed using the LipidTox reagent in HepG2 cells and miniaturized into a 1536-well plate format. Drug induced phospholipid accumulation is stained with the LipidTox dyes in red color which then is determined using an automated high content screening system.
HepG2 cells are dispensed at 900 cells/3 uL/well into Collagen I-coated 1536-well black-wall/clear-bottom assay plates (Greiner Bio-One, Monroe, NC) using the Multidrop Combi 8 channel dispenser (Thermo Fisher, Waltham, MA, USA). The assay plates are incubated at 37 C for 4 hours to allow the cell attachment. 3 uL of 1:500 LipidTOX Red dye is added using the dispenser, and then 23 nL compounds are added via a Wako Pintool station (Wako Automation, San Diego, CA). Amiodarone, a known PLD inducer, was used as a positive control and DMSO was used as a negative control. The assay plates were then incubated at 37 C for 24 hours.
For fixations, 4 uL of 8% paraformaldehyde fixative solution containing 10 ug/mL Hoechst 33342 in Dulbecco's phosphate-buffered saline (DPBS) is added using a Kalypsys washer/dispenser (Kalypsys, San Diego, CA, USA). After incubation at room temperature for 30 min, the assay plates are washed once with DPBS using a Kalypsys washer/dispenser. The assay plates are then sealed and stored at 4 C before imaging. The fluorescence intensities (595 nm excitation, 615 nm emission for LipidTOX; 352 nm excitation, 461 nm emission for Hoechst 33342) are measured using an ImageXpress Micro Widefield High Content Screening System (Molecular Devices, Sunnyvale, CA, USA) with a 20x Plan Fluor objective. Images are acquired for one site in each well and analyzed with the MetaXpress software (Molecular Devices) using the Transfluor module. Several algorithmic outputs, such as pit count per well, pit count per cell, pit integrated intensity per well, and pit integrated intensity per cell, are used for quantitative image analysis for PLD.
Background: qHTS replaces the single test concentration by a dilution series.
With `Cc1ccnc2c1NC(=O)c1cccnc1N2C1CC1`, the “PLD induction” value is 1.28%.

As to `CC(=O)O[C@]1(C(C)=O)CC[C@H]2[C@@H]3C[C@H](C)C4=CC(=O)CC[C@]4(C)[C@H]3CC[C@@]21C`, the “PLD induction” value was 8.1%.

Take `Oc1c(Cl)cc(Cl)c(Cl)c1Cc1c(O)c(Cl)cc(Cl)c1Cl`: the “PLD induction” value was -1.68%.

Turning to `Nc1nc(=S)c2[nH]cnc2[nH]1`, the “PLD induction” value is 2.02%.

As for `O=C(Oc1ccccc1)c1ccccc1O`, the “PLD induction” value is 2.93%.

Take `NC12CC3CC(CC(C3)C1)C2`: the “PLD induction” value was -0.677%.

Turning to `CN(C)c1ccc2nc3ccc(=[N+](C)C)cc-3sc2c1`, the “PLD induction” value was 1.78%.

As to `COc1cc(C(=S)N2CCOCC2)ccc1O`, the “PLD induction” value was 1.27%.

As to `CC(C)C(=O)c1c(C(C)C)nn2ccccc12`, the PLD induction was -2.74% [at 7.66 µM].

In the case of `CNC1(C)C2CCC(C2)C1(C)C` (stereo not given), the “PLD induction” value is 3.69%.

As to `CC(COc1ccccc1)N(CCCl)Cc1ccccc1` (stereo not given), the “PLD induction” value was 0.616%.

With `COc1ccc(CCN(C)CCCC(C#N)(c2ccc(OC)c(OC)c2)C(C)C)cc1OC` (stereo not given), the “PLD induction” value is -0.181%.

For `NC(=Nc1ccccc1)Nc1ccccc1`, the Potency result is “inactive”.

`O=C(O)CP(=O)(O)O`: the “PLD induction” value was -0.854%.

For `CCC(C)(C)C(=O)O[C@H]1C[C@@H](C)C=C2C=C[C@H](C)[C@H](CC[C@@H]3C[C@@H](O)CC(=O)O3)[C@H]21`, the “PLD induction” value was -0.141% [at 15.5 µM].

In the case of `O=c1n(CC2CO2)c(=O)n(CC2CO2)c(=O)n1CC1CO1` (stereo not given), the “PLD induction” value is 0.0748%.

As to `CCCCC(CC)COC(=O)CC(C(=O)OCC(CC)CCCC)S(=O)(=O)O` (stereo not given), the Potency result is “inactive”.

Take `Cc1c(O)cccc1C(=O)N[C@@H](CSc1ccccc1)[C@H](O)CN1C[C@H]2CCCC[C@H]2C[C@H]1C(=O)NC(C)(C)C`: the “PLD induction” value is 3.46%.

Regarding `O=C(O)c1cn(-c2ccc(F)cc2)c2cc(N3CCNCC3)c(F)cc2c1=O`, the “PLD induction” value is -0.295%.

Take `CC[C@]1(O)C[C@@H]2CN(CCc3c([nH]c4ccccc34)[C@@](C(=O)OC)(c3cc4c(cc3OC)N(C)[C@H]3[C@@](O)(C(=O)OC)[C@H](OC(C)=O)[C@]5(CC)C=CCN6CC[C@]43[C@@H]65)C2)C1`: the Potency entry was “inactive”.

For `CCCCCC(=O)O[C@]1(C(C)=O)CC[C@H]2[C@@H]3CCC4=CC(=O)CC[C@]4(C)[C@H]3CC[C@@]21C`, the “PLD induction” value was 2.24%.

Regarding `O=C1NCC2(CCN(CCc3ccccc3)CC2)O1`, the “PLD induction” value is 0.0319%.

Turning to `CNCCC(Oc1ccc(C(F)(F)F)cc1)c1ccccc1` (stereo not given), the Potency was 10 µM (active).

On to `CC1COc2c(N3CCN(C)CC3)c(F)cc3c(=O)c(C(=O)O)cn1c23` (stereo not given), for which the “PLD induction” value was 0.516%.

Take `CCCOC(=O)c1cc(O)c(O)c(O)c1`: the “PLD induction” value was -1.43%.

With `O=C1OC2(c3ccc(O)cc3Oc3cc(O)ccc32)c2ccccc21`, the Potency result was “inactive”.

With `CCCN[C@H]1CCc2nc(N)sc2C1`, the “PLD induction” value was 0.41%.

Consider `Oc1ccc(Cl)cc1Cc1cc(Cl)ccc1O`, for which the “PLD induction” value was -0.688%.

On to `CCn1cc(C(=O)O)c(=O)c2cc(F)c(N3CCNC(C)C3)c(F)c21` (stereo not given), for which the Potency result is “inactive”.

For `CCN1CCCC1CNC(=O)c1cc(S(=O)(=O)CC)c(N)cc1OC` (stereo not given), the PLD induction is -3.27% [at 7.66 µM].

As for `Cc1cc(OCCOCC[N+](C)(C)Cc2ccccc2)ccc1C(C)(C)CC(C)(C)C`, the “PLD induction” value is -1.18%.

In the case of `COC(c1ccccc1)(c1ccccc1)[C@H](Oc1nc(C)cc(C)n1)C(=O)O`, the “PLD induction” value is -0.207%.

For the molecule `CC(C)CCOC(=O)c1ccc(N(C)C)cc1`, the “PLD induction” value is 0.354%.

For the molecule `CCOc1ccccc1C(N)=O`, the “PLD induction” value was -0.919%.

With `CC(C)(C)NC(=O)[C@@H]1CN(Cc2cccnc2)CCN1C[C@@H](O)C[C@@H](Cc1ccccc1)C(=O)N[C@H]1c2ccccc2C[C@H]1O`, the “PLD induction” value is 6.76%.

Turning to `c1ccc2c(c1)CCCC2C1=NCCN1` (stereo not given), the “PLD induction” value is -1.17%.

Take `O=C(OCc1ccccc1)c1ccc(O)cc1`: the “PLD induction” value was -1.15%.

As to `CC(=O)N[C@@H](CS)C(=O)O`, the “PLD induction” value is -0.927%.

With `NC(N)=Nc1nc(CSCC/C(N)=N/S(N)(=O)=O)cs1`, the “PLD induction” value is 12.7%.

`N[C@@H]1CONC1=O`: the “PLD induction” value is -0.378%.
